Results on nine molecules are retold here after PubChem BioAssay (NCI).

What all share (test): NCI-60 one-dose screen, 48 h (100 = growth as untreated, 0 = no growth, -100 = all killed)
Common to all, as to conditions: 10 µM unless noted

In assay [1] the test system is SR leukemia.
Assay [2] relates to RPMI-8226 leukemia.
Assay [3] deals with OVCAR-8 ovarian.
The test system of assay [4] is OVCAR-5 ovarian.
For assay [5], the system named is OVCAR-4 ovarian.
For assay [6], the system named is SK-OV-3 ovarian.
Assay [7] has as its system IGROV1 ovarian.
Assay [8] relates to HS 578T breast.
Assay [9] has as its system NCI/ADR-RES ovarian.
The test system of assay [10] is T-47D breast.
For assay [11], the system named is BT-549 breast.
For assay [12], the system named is MDA-MB-435 melanoma.
The subject of assay [13] is SW-620 colon.
Assay [14] deals with MCF7 breast.
Assay [15] relates to HCT-116 colon.
Assay [16] has as its system HCC-2998 colon.
For assay [17], the system named is KM12 colon.
The subject of assay [18] is OVCAR-3 ovarian.

Compounds without any hit were thinned out: in the full panel of roughly 83,000, 20% have a hit.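 The test compound was applied at a single concentration to cells in 96-well plates for 48 hours, and percent growth was recorded.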 Values without a mark were called inactive. The source made the active and inactive calls. Rule for the calls: active = growth percent below 10; inactive = the rest.

For `CCC1CCc2nc3sc(C(=O)Nc4ccccc4C)c(N)c3cc2C1` (stereo not drawn), the growth in assay [1] was 12.8%; in [2] it was 3.92% (active); in [3], 57.3%; in assay [4], 76.5%; in assay [5], 89%; in assay [6], 44.8%. The growth in assay [7] was 65.3%; in assay [8], 49.4%; in assay [9], 18.4%; in assay [10], 63.6%; in assay [11], 74.7%; in assay [12], -38.4% (active). For the same molecule, the growth is 26.9% in assay [13]; 15.2% in [14]; 25.5% in assay [15]; 62.2% in assay [16]; 29.6% in [17].

For `O=C(CCCn1c(=O)c2sc3ccccc3c2n2nnc(-c3ccccc3)c12)NCCc1cnc[nH]1`, the growth in [1] is 84.2%; in assay [2], 62.5%; in [3], -28.5% (active); in [4], -78.9% (active); in assay [5], -54.5% (active); in assay [6], 75.3%. Moreover, the growth in assay [18] was -47.6% (active); in assay [8], 90.6%; in assay [9], 36.1%; in assay [10] it was 4.62% (active); in assay [11], 32.3%; in assay [12], -49.9% (active). Also, the growth was -11.1% (active) in assay [13]; -47.4% (active) in assay [14]; -86.6% (active) in [15]; -42.6% (active) in assay [16]; -7.92% (active) in assay [17].

Regarding `O=S(=O)(NCCNc1cc(-c2cn(-c3ccccc3)nc2-c2ccccc2)ccn1)c1cccc2ccccc12`, the growth in assay [1] was 56%; in assay [2], 38.7%; in [3], 56%; in [4], 74.4%; in assay [5], 49.1%; in assay [6] it was 66.3%. Moreover, the growth is 59.5% in assay [18]; 56.3% in [8]; 43.8% in assay [9]; 24.3% in assay [10]; 49.3% in assay [11]; 46.3% in assay [12]. In addition, the growth in [13] was 62.5%; in assay [14], 28.2%; in assay [15], 34.8%; in assay [16], 56.4%; in assay [17] it was 41.6%.

As for `CCOC(=O)C1=C(C)NC(=O)NC1c1ccc(OCC(=O)N/N=C/c2ccc(Cl)cc2)cc1` (stereo not drawn), the growth was 68.7% in assay [1]; 90.1% in [2]; 95.2% in assay [3]; 87.9% in [4]; 95.1% in assay [5]; 88.9% in assay [6]. In addition, the growth in assay [18] is 99.8%; in assay [8], 86.6%; in assay [9], 106%; in assay [10] it was 87.1%; in [11], 87.5%; in [12] it was 90.6%. Besides, the growth was 94.2% in assay [13]; 90.1% in assay [14]; 94.2% in assay [15]; 97.5% in assay [16]; 96.3% in assay [17].

Turning to `COC(=O)C(CC(=O)c1ccc(-c2ccccc2)cc1)c1ccccc1` (stereo not drawn), the growth was 24.2% in [1]; 88.3% in [2]; 77.5% in assay [3]; 84.1% in assay [4]; 71.6% in assay [5]; 85.2% in [6]. Moreover, the growth in assay [18] was 10.6%; in assay [8], 71.7%; in assay [9], 17.5%; in [10] it was 51.9%; in assay [11], 71.2%; in [12], 5.69% (active). Also, the growth in assay [13] is 26.9%; in [14] it was 16.2%; in [15] it was 23.5%; in assay [16], 96.5%; in assay [17], 55.6%.

As to `CSc1nc(-c2cc3ccccc3o2)cc(-c2ccc(Cl)cc2)c1C#N`, the growth was 82.6% in assay [1]; 26.6% in assay [2]; 28.7% in assay [3]; 93.7% in [4]; -57.5% (active) in assay [5]; -21.3% (active) in assay [6]. Moreover, the growth in assay [18] was 37.7%; in assay [8], 76%; in assay [9], 64.3%; in assay [10] it was 24.7%; in assay [11], 115%; in [12] it was 111%. Besides, the growth in assay [13] is 71.1%; in assay [14] it was 14%; in assay [15] it was 58.8%; in [16], 85.6%; in [17], 40.4%.

As to `N#Cc1ncc(-c2ccc(F)c(F)c2F)c(NC2CCCCCC2)n1`, the growth in [1] is 69.5%; in assay [2], 63.1%; in assay [3] it was 86.1%; in [4] it was 94.2%; in assay [5], 81.1%; in assay [6] it was 95.8%. Further, the growth in [7] was 83.8%; in assay [8] it was 75.9%; in [9], 83.8%; in assay [10], 62.7%; in assay [11], 71%; in assay [12], 96%. For the same molecule, the growth in assay [13] is 98%; in assay [14], 83.5%; in [15], 72.6%; in [16], 95.8%; in [17] it was 74%.

As for `O=C(CCCn1c2c(sc3ccccc32)c(=O)n2nnc(-c3ccccc3)c12)NCCc1cnc[nH]1`, the growth was 55.2% in assay [1]; -4.25% (active) in assay [2]; -50.6% (active) in [3]; -82.1% (active) in assay [4]; -92.5% (active) in assay [5]; 5.51% (active) in assay [6]. Also, the growth in assay [18] is -49.7% (active); in assay [8], 23.4%; in assay [9], 21.2%; in assay [10] it was -25.4% (active); in [11], 72.2%; in assay [12], -95.1% (active). The growth in [13] was -84.5% (active); in assay [14], -100% (active); in assay [15] it was -100% (active); in assay [16], 25.7%; in [17] it was -63% (active).

`CC(C)(C)c1cc(-c2nc3ccc(N4CCN(CCO)CC4)cc3[nH]2)cc(C(C)(C)C)c1O`: the growth in [1] was -16% (active); in [2] it was 1.15% (active); in [3] it was 83.8%; in assay [4] it was 90.6%; in assay [5], 76.7%; in assay [6], 84%. The growth in [18] is 72.7%; in [8], 67%; in assay [9], 93.2%; in assay [10], 60.6%; in assay [11] it was 92%; in assay [12] it was 6.38% (active). For the same molecule, the growth in [13] is 9.88% (active); in assay [14], 35.6%; in assay [15], 25.3%; in assay [16], 12.9%; in assay [17], 18.2%.
